# Experiments:
# Format in all cases: functional
# [1] = test system: Plasmodium falciparum; assay: GSK_TCMDC: Inhibition of Plasmodium falciparum 3D7 in whole red blood cells, using parasite LDH activity as an index of growth. Test compounds present at 2uM
# [2] = test system: Plasmodium falciparum; assay: GSK_TCMDC: Inhibition of Plasmodium falciparum Dd2 in whole red blood cells, using parasite LDH activity as an index of growth. Test compounds present at 2uM
# [3] = test system: HepG2; assay: GSK_TCMDC: Percent inhibition of human HepG2 cell line. Test compounds present at 10uM.
Compound,Inhibition [1] [%],Inhibition [2] [%],Inhibition [3] [%]
CCCC[C@@H](C(=O)NCCc1ccc(Cl)cc1)N1C(=O)CCC1C(=O)Nc1ccc(Cl)c(Cl)c1 (stereo partly specified),95,2,4
CCOc1ccccc1NC(=O)C(Sc1nc(C)cc(C)c1C#N)c1ccccc1 (stereo unspecified),99,98,0
Cc1ccc(NC(=O)c2cccc(CN3CCCN(CC4CCCCC4)CC3)c2)cc1F.O=C(O)C(F)(F)F,85,42,22
CN1CCC(NCc2cccc(-c3ccc(S(=O)(=O)NCCN4CCCC4)s3)c2)CC1.O=C(O)C(F)(F)F,91,1,10
O=C(Nc1ccc(Cl)cc1)c1cc(Cl)ccc1NC(=O)C1CCc2ccccc2O1 (stereo unspecified),98,63,1
COc1cc(F)c2ncc(Cl)c([C@@H](O)CN3CCC(NCc4ccc5c(n4)NC(=O)CO5)CC3)c2c1.Cl,100,100,12
CS(=O)(=O)Nc1cccc(-c2cnc3[nH]cc(-c4cccc(CN)c4)c3c2)c1,96,82,25
CCOc1ccc2nc(N(CCCn3ccnc3)C(=O)C=Cc3cccs3)sc2c1.Cl,97,97,0
CC1N=C(N)N=C(N)N1OCc1ccccc1.Cl (stereo unspecified),94,72,62
Cn1cnc2c(Nc3ccncc3)nc(-c3ccc4c(c3)OCO4)nc21.O=C(O)C(F)(F)F,96,2,19
CN1CCN(CCCN(Cc2csc(-c3ccc(CNCc4ccccc4)cc3)n2)C(=O)Nc2cc(Cl)cc(Cl)c2)CC1.O=C(O)C(F)(F)F,100,45,34
COc1ccc(CNc2nccc3ccc(-c4ccc5nccn5c4)cc23)cc1.O=C(O)C(F)(F)F,95,47,17
O=C(c1cccc(-c2ccc(-c3nc4cc(C(F)(F)F)ccc4[nH]3)cc2)c1)N1CCCCC1CN1CCC(O)C1 (stereo unspecified),92,100,19
O=C(O)c1ccc(NC(=O)C2CC(=O)N(Cc3ccc(Cl)cc3)C(=Nc3ccc(Cl)cc3)S2)cc1 (stereo unspecified),99,95,0
O=C(/C=C/c1ccc(Cl)c(Cl)c1)NCCCCCN1CCC(CCNC(=O)/C=C/c2ccccc2F)CC1,94,1,47
CO/C(=C\C=C\c1cc2cc(Cl)c(Cl)cc2[nH]1)C(=O)NCCCN1CCN(c2cccc(CCO)c2)CC1,100,32,61
COc1ccc(CNc2nc(Nc3cccc(C#N)c3)nc(Nc3cccc(C#N)c3)n2)cc1Cl,100,83,0
CCN(CC)CCN(Cc1ccc(-c2ccc(C(F)(F)F)cc2)cc1)C(=O)Cn1c(SCc2ccc(F)cc2)nc(=O)c2sccc21.O=C(O)C(O)C(O)C(=O)O,100,65,51
C=CC[C@@H](C(=O)OCC)[C@@H]1[C@@H](N(CC=C)C(=O)OC(C)(C)C)CCN1C(=O)OCc1ccccc1,92,68,2
COc1ccc(-c2ccc(NC(=O)c3ccc(Cl)cc3)cc2)cc1CN1CCN(C)CC1.O=C(O)C(F)(F)F,86,23,36
CCCCN1C(=O)C2CC(=O)CC(C3CCCCC3)C2C1=O (stereo unspecified),97,1,0

Compound,Inhibition [1] [%],Inhibition [2] [%],Inhibition [3] [%]
Cc1ccc(CCOCCCCCNCC(O)c2cc(Cl)c(N)c(Cl)c2)cc1 (stereo unspecified),99,98,10
Cc1nnc2c(NC(=O)NC3CCCC3)cc3cc(-c4ccc(CN5CCN(C)CC5)cc4)ccc3n12,99,91,100
Cc1cc(=O)c2cc(Oc3cccc(OC(F)(F)F)c3)ccc2[nH]1,90,80,9
COc1cc2nc(N3CCC(CNC(=O)c4cc(Br)c(Br)s4)CC3)nc(N)c2cc1OC.O=C(O)C(F)(F)F,100,97,22
Nc1cc(-c2ccc3c(N)nccc3c2)ccc1Cl,91,4,1
CN(C)CC1CCCN1Cc1ccccc1-c1cnn(C)c(=O)c1Oc1ccccc1F.O=C(O)C(F)(F)F (stereo unspecified),95,27,18
CC(C)COc1cc(C(=O)Nc2cnc3ccccc3c2)ccc1[N+](=O)[O-],97,56,19
CCN(CC)CCN(Cc1ccc(-c2ccc(Cl)cc2)cc1)C(=O)Cn1cc(CN(C)C)c(=O)nc1SCc1ccc(F)cc1,99,99,49
Cl.Nc1c2c(nc3ccc(NC(=O)Cc4ccccc4)cc13)CCCC2,100,0,9
O=C(NC1CCN(Cc2ccsc2)CC1)c1ccc(-c2cccc(C(F)(F)F)c2)s1.O=C(O)C(F)(F)F,88,3,48
Cc1cc(CNCC(CCNc2cc(=O)c3ccccc3[nH]2)NCc2cc(Br)cc(Br)c2)oc1C (stereo unspecified),98,85,4
O=C(Nc1ccc(Cl)cn1)c1sc2ccccc2c1O,99,18,2
N#Cc1cccc(C(O)CN(Cc2ccccc2)Cc2ccccc2)c1 (stereo unspecified),100,100,12
O=C(NCCCN1CCC(N2CCCCC2)CC1)C1=Cc2cc(Br)ccc2OC1,100,19,26
COc1ccccc1-c1cc(C(=O)N2CCN(S(=O)(=O)c3ccc(C)cc3)CC2)[nH]n1,88,88,0
Oc1ccc2[nH]c(-c3ccc(F)cc3F)nc2c1CN1CCC(O)(c2ccccc2)CC1,96,70,16
CCc1nc2c(cnn2CC)c(NC2CCOCC2)c1CNC(=O)c1ccoc1C,97,87,6
Cc1[nH]c2ccccc2c1C=NNc1nc(=Nc2ccccc2)[nH]c(=Nc2ccccc2)[nH]1,87,23,3
COc1ccc2[nH]c(C(=O)Nc3ccc4[nH]c(-c5ccccc5)nc4c3)cc2c1.O=C(O)C(F)(F)F,96,23,51
Cc1ccc(C(NC(=O)C2CCCCC2)c2ccc3cccnc3c2O)cc1 (stereo unspecified),91,59,69
CCCC(CNCc1cccc(SC(F)(F)F)c1)CNc1cc(=O)c2ccccc2[nH]1 (stereo unspecified),100,87,5

Compound,Inhibition [1] [%],Inhibition [2] [%],Inhibition [3] [%]
Cc1cccc(-n2nc(C)c3c2NC(=O)CC3C(=O)c2ccc(Cl)s2)c1 (stereo unspecified),92,85,13
Cc1cccc(-n2c(=O)c3c4c(sc3n3c(SCCC(C)C)nnc23)CCCC4)c1,90,8,0
CC(O)C1CCCCN1C(=O)c1cccc(-c2ccc(-c3nc4cc(F)ccc4[nH]3)cc2)c1 (stereo unspecified),100,99,46
CN1CCC(NCc2ccc(-c3ccc(S(=O)(=O)NCc4ccccc4)cc3)cc2)CC1.O=C(O)C(F)(F)F,99,51,40
COc1cc(Cc2cnc(N)nc2N)ccc1OCC(=O)Nc1ccc(C)cc1,95,18,10
CN1CCC(c2c[nH]c3ccc(NC(=O)Nc4ccc(-c5ccncc5)c(Cl)c4Cl)cc23)CC1,100,19,27
O=C1C(C2CCC(c3ccc(Cl)cc3)CC2)=C2OCC3COC2(O3)c2ccccc21 (stereo unspecified),98,97,7
CN(C)c1ccc(/C=C2\S/C(=N\c3ccccc3)N(c3ccccc3)C2=O)cc1[N+](=O)[O-],96,82,9
O=C1SC(S)=NC1=CNCCCCCCO,91,1,7
Cc1cc(C(=O)NC2CCN(CC3(c4ccccc4)CCCCC3)CC2)on1,97,95,0
c1ccc(COc2ccc(Cn3ccc(-c4ccc(-n5ccnc5)cc4)n3)cc2)cc1.c1ccc(COc2ccc(Cn3nccc3-c3ccc(-n4ccnc4)cc3)cc2)cc1,94,67,2
CCNc1cc(C(=O)N[C@@H](Cc2ccccc2)[C@H](O)CNCCc2cccc3ccccc23)cc(N2CCCC2=O)c1.O=CO,86,39,12
Cc1cc(Nc2cc(Cl)cc(Cl)c2)nc(N)n1,94,28,0
O=C(OCc1ccccn1)c1nc2ccccc2[nH]1,92,97,63
Cc1c(CNCCCNc2cc(=O)c3ccccc3[nH]2)sc(/C=N/O)c1Br.Cl,82,0,0
CC1CN(Cc2ccc(-c3ccc(-c4nc5ccccc5[nH]4)cc3)cc2)CC(C)O1.O=C(O)C(F)(F)F (stereo unspecified),98,96,48
CN1CC(c2ccccc2)c2cc(O)c(CN3CCCCC3)cc2CC1Cc1ccccc1.Cl (stereo unspecified),99,99,0
O=C(NC1CCCCC1)c1csc(C2CCCN(C(=O)c3ccc(O)c(-c4cccc(C(F)(F)F)c4)c3)C2)n1 (stereo unspecified),96,85,8
O=C(O)C(F)(F)F.OCCC1CCN(Cc2ccc(-c3ccc(-c4nc5ccccc5[nH]4)cc3)cc2)CC1,99,98,35
CCc1ccc(NC(=O)c2ccc(CN3CCCN(Cc4ccc(C)s4)CC3)cc2)cc1.O=C(O)C(F)(F)F,87,0,48
